The list is not random: actives were taken first. Their share in the collection is about 1.2%.
NPR1 activator: GC-A stimulated cGMP production enhancers – HEK293 GC-A cells, cGMP TR-FRET, EC30 ANP, primary screen. 370,000 compounds, 0.14% hits. activation, % at 10 µM. AID 1671463, 2021. Atrial natriuretic peptide receptor 1 (Homo sapiens), P16066. 0% at EC30 ANP, 100% saturating ANP; in the data active = activation above about 40%
Neddyl block: inhibitors of cullin neddylation, primary screen, biochemical, TR-FRET, uHTS, NAE and Ubc12; inhibition, % at 25 µM; 360,000 compounds, 0.58% hits; AID 651699, 2012; in the data active = inhibition above about 36%
TLR9-MyD88 inh: inhibitors of TLR9-MyD88 association in cells, primary screen, cell-based, CHO, BLA complementation, fluorescence | Toll-like receptor 9 (Homo sapiens) + Myeloid differentiation primary response protein … | 340,000 compounds, 0.21% hits | AID 504734, 2011 | CCF4 FRET ratio | inhibition, % at 4.98 µM;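 active = inhibition above the mean over all tested compounds plus 3 SD, cut at about 21% in these data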;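 also: 0% = DMSO only wells and 100% = clavulanate BLA inhibitor control wells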
NPR2 activator: human GC-B receptor activators, primary screen, HEK293 GC-B cells, cGMP TR-FRET, EC30 CNP; Atrial natriuretic peptide receptor 2 (Homo sapiens), P20594; activation, % at 10 µM; 370,000 compounds, 0.11% hits; 0% at EC30 CNP, 100% saturating CNP;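 active = activation at 10 µM reaching about 35% in either raw or pattern-adjusted values, limit read from the data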
Target sequence (P20594 whole entry, looked up): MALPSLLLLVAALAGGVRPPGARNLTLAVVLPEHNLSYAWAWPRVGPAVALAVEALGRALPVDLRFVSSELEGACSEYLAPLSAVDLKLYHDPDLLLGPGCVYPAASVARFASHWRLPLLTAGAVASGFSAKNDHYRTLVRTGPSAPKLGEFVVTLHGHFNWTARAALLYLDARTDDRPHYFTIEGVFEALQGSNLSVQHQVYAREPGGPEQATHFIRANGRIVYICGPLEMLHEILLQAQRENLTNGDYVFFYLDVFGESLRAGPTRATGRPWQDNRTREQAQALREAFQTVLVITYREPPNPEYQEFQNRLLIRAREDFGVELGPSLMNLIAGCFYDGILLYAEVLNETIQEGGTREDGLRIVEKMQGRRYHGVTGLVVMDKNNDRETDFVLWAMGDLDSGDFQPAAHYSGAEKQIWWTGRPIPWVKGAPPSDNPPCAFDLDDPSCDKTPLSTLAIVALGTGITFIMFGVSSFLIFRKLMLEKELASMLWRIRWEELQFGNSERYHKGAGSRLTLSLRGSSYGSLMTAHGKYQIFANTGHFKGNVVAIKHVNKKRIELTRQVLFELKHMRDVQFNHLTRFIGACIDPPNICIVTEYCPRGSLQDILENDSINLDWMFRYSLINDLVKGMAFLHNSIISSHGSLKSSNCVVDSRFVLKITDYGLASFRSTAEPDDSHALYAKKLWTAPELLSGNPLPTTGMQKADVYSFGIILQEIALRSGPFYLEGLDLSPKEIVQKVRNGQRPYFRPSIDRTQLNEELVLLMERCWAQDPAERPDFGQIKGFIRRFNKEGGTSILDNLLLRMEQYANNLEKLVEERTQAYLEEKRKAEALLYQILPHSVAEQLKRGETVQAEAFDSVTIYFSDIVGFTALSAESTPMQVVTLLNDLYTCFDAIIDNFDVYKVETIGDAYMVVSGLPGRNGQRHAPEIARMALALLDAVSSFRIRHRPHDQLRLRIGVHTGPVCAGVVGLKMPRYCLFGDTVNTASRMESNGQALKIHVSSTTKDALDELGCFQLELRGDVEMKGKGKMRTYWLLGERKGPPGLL
TLR4 MyD88 comp: inhibitors of TLR4-MyD88 association in cells, primary screen, cell-based, HeLa CL3-4, BLA complementation, FRET ratio; Toll-like receptor 4 (Homo sapiens) + Myeloid differentiation primary response protein …; 200,000 compounds, 0.18% hits; HeLa CL3-4 TLR4/MyD88 BLA complementation; inhibition, % at 8.4 µM; in the data active = inhibition above about 25%;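 also: 0% = vehicle and 100% = reference inhibitor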
NOD2 RIPK2 PPI: NOD2-RIPK2 binding disruptors in cells, primary screen, fluorescence, CHO cells, BLA complementation. CCF4 ratio. 360,000 compounds, 0.38% hits. inhibition, % at 4.98 µM; in the data active = inhibition above about 21%;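 also: 0% = vehicle only and 100% = reference blocker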
TLR4-MyD88 conf: TLR4-MyD88 association inhibitors, retest, confirmation, cell-based, HeLa CL3-4, BLA complementation, FRET ratio; 350 compounds, 50% hits; inhibition, % at 8.4 µM; shares compounds with TLR4 MyD88 comp; CCF4 FRET ratio;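 active = mean inhibition across three repeat runs above about 25% carried over from the earlier screen, limit read from the data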;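 also: plate controls were DMSO only for no effect and clavulanic acid blocking BLA at full dose for full effect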
BLA inhibitor ct: beta-lactamase inhibition flagged in TLR4-MyD88 counter-screen. shares compounds with TLR4 MyD88 comp. HeLa BLA reporter, CCF4 FRET ratio. inhibition, % at 8.4 µM. 350 compounds, 63% hits;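 active = mean inhibition over three repeats above about 26% taken from the earlier screen, limit read from the data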;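 also: HeLa cells stably expressing beta-lactamase reporter as counterscreen for TLR4-MyD88 inhibitors; 0% = DMSO and 100% = clavulanic acid full inhibition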
* = called active by the depositor.

Results for COc1cccc(-c2cc(C(=O)Nc3ccccc3)c3ccccc3n2)c1 ?
NPR1 activator: 8; Neddyl block: -43; NPR2 activator: 2; NOD2 RIPK2 PPI: -4

Results for CCOc1ccc(C2C=C(c3ccccc3)Nc3ncnn32)cc1 (configuration not stated) ?
TLR4 MyD88 comp: 27*; TLR4-MyD88 conf: 24; BLA inhibitor ct: 41*

Results for CCOc1ccc(C(C)(C)C)cc1S(=O)(=O)N1CCOCC1 ?
NPR1 activator: -5; Neddyl block: -3; TLR9-MyD88 inh: -2; NPR2 activator: 2; TLR4 MyD88 comp: 27*; NOD2 RIPK2 PPI: -8; TLR4-MyD88 conf: 0; BLA inhibitor ct: -2

How did COc1ccccc1N1CCN(C(=O)COc2cc(C)cc(C)c2)CC1 do in these assays?
NPR1 activator: -4; Neddyl block: 5; TLR9-MyD88 inh: -6; NPR2 activator: -8; TLR4 MyD88 comp: 26*; NOD2 RIPK2 PPI: 2; TLR4-MyD88 conf: -5; BLA inhibitor ct: -2

How did COCCn1c(-c2ccc(-c3ccc([N+](=O)[O-])cc3Br)o2)nc2c1c(=O)[nH]c(=O)n2CC(C)C do in these assays?
NPR1 activator: 0; Neddyl block: -15; TLR9-MyD88 inh: -2; NPR2 activator: 7; TLR4 MyD88 comp: 44*; NOD2 RIPK2 PPI: 15; TLR4-MyD88 conf: 30*; BLA inhibitor ct: 59*

What do the screens show for `O=C1c2cccc3c(N4CCCCC4)ccc(c23)C(=O)N1c1ccc(O)cc1`?
NPR1 activator: 1; Neddyl block: -44; TLR9-MyD88 inh: 12; NPR2 activator: -10; TLR4 MyD88 comp: 31*; NOD2 RIPK2 PPI: 14; TLR4-MyD88 conf: 30*; BLA inhibitor ct: 48*

How did COC(=O)[C@]12C[C@H](CC(=O)NCC34CC5CC(CC(C5)C3)C4)C(=O)N(Cc3ccccc3)C1=C[C@H](C(C)C)O[C@@H]2C1CC1 do in these assays?
NPR1 activator: -3; NPR2 activator: -7

How did O=c1cc(-c2c(F)c(F)c(F)c(F)c2F)oc2c(F)c(F)c(F)c(F)c12 do in these assays?
TLR4 MyD88 comp: 42*; TLR4-MyD88 conf: 38*; BLA inhibitor ct: 15

Results for CCCCOCC1CN(CCCC)S(=O)(=O)c2c(cccc2Sc2ccc(SC)cc2)O1 (configuration not stated) ?
NPR1 activator: 1; NPR2 activator: 5

Results for O=C(c1cc(C2CC2)on1)N(C1CCCCC1)C1CCCCC1 ?
NPR1 activator: -7; NPR2 activator: -2

How did COc1ccc2oc(C(=O)OCC(=O)N3CCCC(C)C3)c(C)c2c1 (configuration not stated) do in these assays?
NPR1 activator: 4; TLR9-MyD88 inh: 2; NPR2 activator: 4; NOD2 RIPK2 PPI: 3

Results for COc1ccc(-c2ccc3c(N)c(C(=O)c4ccc(OC)c(OC)c4)sc3n2)cc1 ?
NPR1 activator: 3; Neddyl block: 18; TLR9-MyD88 inh: 9; NPR2 activator: -6; TLR4 MyD88 comp: 27*; NOD2 RIPK2 PPI: 18; TLR4-MyD88 conf: 23; BLA inhibitor ct: 45*
